PubChem BioAssay (NCATS)
Results filed as inconclusive are left out. The source made the active and inactive calls. Unless noted, the call rests on the fitted dose curve; in most records, active means well fitted curve in the direction sought with a large enough effect; inconclusive means small, poorly fitted or top-dose-only effect, or another doubt; inactive means no such curve, though single readings can be large; an effect the other way counts as inactive or inconclusive.

Experiments:
[1] = biological target: N-terminal Xaa-Pro-Lys N-methyltransferase 1 (Homo sapiens) (UniProt Q9BV86); assay: Confirmatory qHTS for Inhibitors of N-terminal methyltransferase 1 (NTMT1): MTaseGlo Assay (AID 1645874); further: potency means the concentration at half of the fitted maximal effect; nearly all actives have a fitted effect of over 65% in size
N-terminal Xaa-Pro-Lys N-methyltransferase 1 (Homo sapiens), sequence (Q9BV86 whole entry, looked up): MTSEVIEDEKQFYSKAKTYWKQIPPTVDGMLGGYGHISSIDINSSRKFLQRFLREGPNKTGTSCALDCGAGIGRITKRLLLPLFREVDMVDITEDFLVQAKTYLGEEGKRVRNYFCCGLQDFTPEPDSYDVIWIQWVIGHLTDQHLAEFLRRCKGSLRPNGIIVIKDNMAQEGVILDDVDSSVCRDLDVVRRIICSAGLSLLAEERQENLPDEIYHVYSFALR
Procedure, shortened: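 Inhibition was derived from luminescence after SAH-to-ATP conversion, scaled between no-enzyme and DMSO wells, then fitted by 4-parameter Hill. Conditions: 125 nM NTMT1, 100 uM SAM, 1 uM SPKRIA, 30 min RT.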

[2] = Primary qHTS for inhibitors of nuclear receptor binding SET domain protein 2 (NSD2) in an isogenic RCH-ACV NSD2 p.E1099K mutant (9B) (AID 1645876); further: nearly all actives have a fitted effect of over 70% in size; further: potency means the concentration at half of the fitted maximal effect
[3] = Primary qHTS for inhibitors of nuclear receptor binding SET domain protein 2 (NSD2) in an RCH-ACV wild type WT cells (2C) (AID 1645877); further: nearly all actives have a fitted effect of over 70% in size; further: potency means the concentration at half of the fitted maximal effect
[4] = biological target: Catechol O-methyltransferase (Homo sapiens) (UniProt P21964); assay: Confirmatory Screen for Target Class Profiling of Small Molecule Inhibitors of Methyltransferases (AID 1745852; calls by dose curve; on activity change, negative = inhibition: on the % scale 0 is the no-effect control and ±100 the full control effect); settings: MTase-Glo luminescence, SAH detection, recombinant enzyme; measured here: COMT max response; stronger effect = lower value
Catechol O-methyltransferase (Homo sapiens), sequence (P21964 whole entry, looked up): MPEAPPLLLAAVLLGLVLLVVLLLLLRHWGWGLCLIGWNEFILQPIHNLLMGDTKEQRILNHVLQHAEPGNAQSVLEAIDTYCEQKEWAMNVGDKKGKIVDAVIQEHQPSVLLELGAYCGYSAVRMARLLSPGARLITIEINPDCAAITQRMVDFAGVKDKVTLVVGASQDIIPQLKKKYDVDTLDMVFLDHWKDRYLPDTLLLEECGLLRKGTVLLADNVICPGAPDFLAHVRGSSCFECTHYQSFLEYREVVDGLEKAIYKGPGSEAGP

[5] = biological target: Guanidinoacetate N-methyltransferase (Homo sapiens) (UniProt Q14353); assay: as above; settings: MTase-Glo luminescence, SAH detection, recombinant enzyme; activity change, negative = inhibition: at 57.3 µM (top of the series) unless noted
[6] = biological target: Nicotinamide N-methyltransferase (Homo sapiens) (UniProt P40261); assay: as above; settings: MTase-Glo luminescence, SAH detection, recombinant enzyme; measured here: NNMT max response; stronger effect = lower value
Nicotinamide N-methyltransferase (Homo sapiens), sequence (P40261 whole entry, looked up): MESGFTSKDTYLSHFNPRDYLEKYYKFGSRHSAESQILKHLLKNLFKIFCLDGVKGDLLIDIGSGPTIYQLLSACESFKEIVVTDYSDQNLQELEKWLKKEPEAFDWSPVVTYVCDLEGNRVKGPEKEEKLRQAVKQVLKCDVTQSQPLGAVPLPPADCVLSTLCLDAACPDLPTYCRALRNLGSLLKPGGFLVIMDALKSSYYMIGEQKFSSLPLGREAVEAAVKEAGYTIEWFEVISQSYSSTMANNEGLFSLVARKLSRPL

[7] = biological target: Phenylethanolamine N-methyltransferase (Homo sapiens) (UniProt P11086); assay: as above; settings: MTase-Glo luminescence, SAH detection, recombinant enzyme; measured here: PNMT max response; stronger effect = lower value
Phenylethanolamine N-methyltransferase (Homo sapiens), sequence (P11086 whole entry, looked up): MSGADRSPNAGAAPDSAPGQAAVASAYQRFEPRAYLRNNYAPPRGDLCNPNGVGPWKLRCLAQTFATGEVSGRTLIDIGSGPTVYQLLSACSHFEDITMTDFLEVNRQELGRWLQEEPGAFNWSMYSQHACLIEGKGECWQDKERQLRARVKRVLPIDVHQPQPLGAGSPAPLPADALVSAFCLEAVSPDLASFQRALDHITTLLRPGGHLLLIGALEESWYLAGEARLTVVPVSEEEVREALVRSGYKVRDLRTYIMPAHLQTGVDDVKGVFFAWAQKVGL

[8] = biological target: Glutathione peroxidase 1 (Homo sapiens) (UniProt P07203); assay: Primary qHTS Assay for Inhibitors of Recombinant Selenoprotein Glutathione Peroxidase 1 (GPX1) (AID 1845191); further: nearly all actives have a fitted effect of over 65% in size
Glutathione peroxidase 1 (Homo sapiens), sequence (P07203 whole entry, looked up): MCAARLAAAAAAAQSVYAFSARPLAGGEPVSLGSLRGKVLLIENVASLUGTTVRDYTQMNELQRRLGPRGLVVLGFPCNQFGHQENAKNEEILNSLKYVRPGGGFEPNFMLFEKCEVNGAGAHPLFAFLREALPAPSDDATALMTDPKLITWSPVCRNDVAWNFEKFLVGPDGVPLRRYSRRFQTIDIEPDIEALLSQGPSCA
Procedure, shortened: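 NADPH consumption tracked by fluorescence at 340/450 nm between t=0 and t=15 min, room temperature. Final mix: 10 nM GPX1, 100 nM glutathione reductase, 1 mM GSH, 0.5 mM NADPH, 0.5 mM cumene hydroperoxide, 0.01% BSA; 30 min compound–enzyme preincubation.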

[9] = biological target: Rap guanine nucleotide exchange factor 3 (Homo sapiens) (UniProt O95398); assay: Confirmatory qHTS for antagonist of cAMP-regulated guanine nucleotide exchange factor 3 (EPAC1) (AID 1645880);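 further: plate controls were DMSO only for no effect and full effect of the ATA control for full effect; nearly all actives have a fitted effect of over 55% in size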
Rap guanine nucleotide exchange factor 3 (Homo sapiens), sequence (O95398 whole entry, looked up): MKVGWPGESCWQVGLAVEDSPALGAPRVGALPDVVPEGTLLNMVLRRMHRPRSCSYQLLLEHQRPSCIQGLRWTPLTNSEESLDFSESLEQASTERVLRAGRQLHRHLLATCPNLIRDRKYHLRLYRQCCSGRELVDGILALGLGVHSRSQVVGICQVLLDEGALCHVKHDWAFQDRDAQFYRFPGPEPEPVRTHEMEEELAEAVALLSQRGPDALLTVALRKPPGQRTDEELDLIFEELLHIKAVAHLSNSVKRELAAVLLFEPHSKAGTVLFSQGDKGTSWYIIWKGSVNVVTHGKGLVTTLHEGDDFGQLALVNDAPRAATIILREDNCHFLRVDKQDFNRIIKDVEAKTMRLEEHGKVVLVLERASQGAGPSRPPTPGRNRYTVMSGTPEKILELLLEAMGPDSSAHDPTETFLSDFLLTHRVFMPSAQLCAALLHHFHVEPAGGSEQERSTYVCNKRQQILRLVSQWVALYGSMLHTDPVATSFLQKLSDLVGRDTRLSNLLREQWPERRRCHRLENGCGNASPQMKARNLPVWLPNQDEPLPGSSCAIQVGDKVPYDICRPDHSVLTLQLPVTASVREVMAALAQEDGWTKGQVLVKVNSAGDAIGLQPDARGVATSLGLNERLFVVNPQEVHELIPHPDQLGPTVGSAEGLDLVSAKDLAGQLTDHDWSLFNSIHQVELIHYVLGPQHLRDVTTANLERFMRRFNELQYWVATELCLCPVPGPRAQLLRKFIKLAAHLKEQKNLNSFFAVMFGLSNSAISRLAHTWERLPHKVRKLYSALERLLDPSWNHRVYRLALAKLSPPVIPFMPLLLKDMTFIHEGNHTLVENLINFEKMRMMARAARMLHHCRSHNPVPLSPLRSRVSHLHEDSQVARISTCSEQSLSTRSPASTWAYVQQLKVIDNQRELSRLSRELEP
Procedure, shortened: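 Released BODIPY-GDP fluoresces less than Rap1-bound BODIPY-GDP; the signal is followed at 480/540 nm at 5-min intervals over 30 min, after 5 min at room temperature. Reactions contain 100 nM EPAC1, 250 nM RAP1B-BODIPY-GDP and 50 uM GDP; results are normalized to ATA and DMSO.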

[10] = biological target: Rap guanine nucleotide exchange factor 3 (Homo sapiens) (UniProt O95398); assay: Counterscreen qHTS for antagonist of cAMP-regulated guanine nucleotide exchange factor 3 (EPAC1) (AID 1645888); further: % of control where 0% means no effect
Procedure, shortened: (§1)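 Rap1B-BODIPY-GDP 250 nM + GDP 50 uM; cpds 7-pt, final 9.74 nM–152 uM (activator mode) or from 7.32 nM upwards (inhibitor mode); RT; FI 480/540 nm at 5 and 30 min, then ± cAMP, reread.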

[11] = biological target: Rap guanine nucleotide exchange factor 3 (Homo sapiens) (UniProt O95398); assay: Counterscreen qHTS for agonist of cAMP-regulated guanine nucleotide exchange factor 3 (EPAC1) (AID 1645889); further: potency means the concentration at half of the fitted maximal effect; nearly all actives have a fitted effect of over 40% in size
Procedure, shortened: as §1

[12] = biological target: Phospholipid hydroperoxide glutathione peroxidase GPX4 (Homo sapiens) (UniProt P36969); assay: Primary qHTS Assay for Inhibitors of Recombinant Selenoprotein Glutathione Peroxidase 4 (GPX4) (AID 1845192); further: nearly all actives have a fitted effect of over 65% in size; further: potency means the concentration at half of the fitted maximal effect; on activity change, negative = inhibition: on the % scale 0 is the no-effect control and ±100 the full control effect
Phospholipid hydroperoxide glutathione peroxidase GPX4 (Homo sapiens), sequence (P36969 whole entry, looked up): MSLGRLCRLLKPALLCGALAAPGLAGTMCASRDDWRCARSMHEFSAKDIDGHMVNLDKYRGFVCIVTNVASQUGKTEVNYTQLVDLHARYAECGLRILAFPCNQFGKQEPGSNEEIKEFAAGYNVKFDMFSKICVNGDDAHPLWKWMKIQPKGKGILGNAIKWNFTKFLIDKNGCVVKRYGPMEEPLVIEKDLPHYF
Procedure, shortened: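 NADPH consumption followed by fluorescence at 340/450 nm, t=0 and after 15 min at room temperature. Reaction started with cumene hydroperoxide (0.5 mM final) after 30 min compound–GPX4 preincubation; final 200 nM GPX4, 100 nM GR, 1 mM GSH, 0.5 mM NADPH.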

[13] = qHTS drug screen for cell cycle checkpoint inhibitors in PARPi-resistant BRCA-mutant ovarian cancer cell lines. (AID 1963452; calls by dose curve; further: potency means the concentration at half of the fitted maximal effect); settings: PEO1/OlaR viability, CellTiter-Glo luminescence, 96 h; for Z-AUC: stronger effect = lower value
Procedure, shortened: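 PEO1, PEO4 and PEO1/OlaR ovarian cancer cells, 600 per well, exposed 96 h at 37C to a dilution series. Viability read by CellTiter-Glo luminescence, normalized to DMSO and empty wells; activity summarized as Z-AUC.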

[14] = measured here: PEO1 parental Z-AUC

COc1cc2c(NC3CCN(CC4CCCCC4)CC3)nc(N3CCCN(C)CC3)nc2cc1OCCCN1CCCCC1
Potency [1]: 34.5 µM (active)

O=C1N=C(O)S/C1=C\c1ccc2nccnc2c1
Potency [2]: 18.4 µM (active) | Potency [3]: 20.6 µM (active)

Oc1cccc(Nc2nc(-c3ccccc3)nc3ccccc23)c1
Potency [1]: 15.8 µM (active)

O=C1Nc2ccccc2/C1=C/c1cc(O)ccc1O
Potency [2]: 16.4 µM (active) | Potency [3]: 18.4 µM (active) | activity [4]: -4.65% | activity change, negative = inhibition [5]: -0.984% | activity [6]: -18.3% | activity [7]: -2.66% | Potency [8]: inactive

CCOc1ccc(/C=C/c2nc3ccccc3n2S(=O)(=O)c2cccc(Cl)c2)cc1
Potency [1]: 12 µM (active)

Cc1cccc(NC(=O)c2sc3nc(-c4cc5ccc(O)cc5oc4=O)[nH]c(=O)c3c2C)c1
Potency [1]: 6.02 µM (active) | Potency [9]: inactive | Potency [10]: inactive | Potency [11]: 50.1 µM (active)

CC[C@]12C=CCN3CC[C@@]4(c5cc([C@@]6(C(=O)OC)CC7C[C@@H](C(C)(F)F)CN(Cc8c6[nH]c6ccccc86)C7)c(OC)cc5N(C)[C@H]4[C@@](O)(C(=O)OC)[C@@H]1OC(C)=O)[C@@H]32 (stereo partly drawn)
Potency [2]: 0.263 µM (active) | Potency [3]: 0.186 µM (active)

Cc1cn(C2C[C@H](O)[C@@H](CO)O2)c(=O)[nH]c1=O (stereo partly drawn)
Potency [2]: inactive | Potency [3]: inactive

CCN1CCN(c2ccc(Nc3ccc(-c4ccc(C(N)=O)cc4)n4ncnc34)cc2)CC1
Potency [2]: 9.2 µM (active) | Potency [3]: 7.31 µM (active) | activity [4]: -0.444% | activity change, negative = inhibition [5]: 0% | activity [6]: -65.3% | activity [7]: -8.41% | Potency [8]: inactive

C=CC(=O)N1CC[C@@H](Oc2nc(Nc3ccc(N4CCC(N5CCN(C)CC5)CC4)cc3)c(C(N)=O)nc2CC)C1
Potency [1]: 4.15 µM (active) | Potency [2]: 0.91 µM (active) | Potency [3]: 1.62 µM (active) | Potency [8]: inactive | Potency [12]: inactive | Potency [13]: 1.69 µM (active) | Z-AUC [13, 14]: -1.18 | Z-AUC ([13]; measured here: PEO4 Z-AUC): -1.49

N#CNC(=O)c1ccc(-n2cccc2/C=C2\NC(=O)N(CC(=O)Nc3ccc(F)cc3)C2=O)cc1
Potency [1]: 7.58 µM (active)

COc1cc2c(NC3CCN(C)CC3)nc(N3CCCN(C)CC3)nc2cc1OCCCN(C)C
Potency [2]: inactive | Potency [3]: inactive | activity [4]: 3.04% | activity change, negative = inhibition [5]: 3.96% | activity [6]: -9.37% | activity [7]: -4.66% | Potency [8]: inactive | Potency [12]: 18 µM (active) | Z-AUC [13]: -0.893 (inactive) | Z-AUC [13, 14]: -0.915 | Z-AUC ([13]; measured here: PEO4 Z-AUC): -1.6

CCCS(=O)(=O)c1nc(NC2CC2)cc(-c2ccc3c(ccn3C3CC(C)(C)NC(C)(C)C3)c2)n1
Potency [2]: 2.48 µM (active) | Potency [3]: 2.21 µM (active) | activity [4]: -4.11% | activity change, negative = inhibition [5]: 1.84% [at 19.1 µM] | activity [6]: -12% | activity [7]: -6.24% | Potency [8]: inactive | Potency [12]: inactive | Z-AUC [13]: -1.38 (inactive) | Z-AUC [13, 14]: -1.22 | Z-AUC ([13]; measured here: PEO4 Z-AUC): -1.57
